Among the data in PubChem BioAssay AID1159580 (chemical genetic matrix, 2015) are normalized growth values, retold here.

The nature of this test: chemical genetic growth profiling, strain panel (AID 1159580).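 Further: tested at 20 µM; growth read once vehicle control cultures reached saturation at 30 °C; 1 = growth at the plate median or of vehicle wells; lower values mean less growth of the strain.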 The note with it: S. cerevisiae deletion strains, growth OD.
The mark [1] stands for this setting: locus YAL040C, strain CLN3, hits give low values.
Setting [2] is: locus YCL061C, strain MRC1 (second series), hits give low values.
Where [3] appears, read: locus YDR150W, strain NUM1, hits give low values.
Setting [4] is: locus YDR363W, strain ESC2, hits give low values.
The mark [5] stands for this setting: locus YER002W, strain NOP16, hits give low values.
Where [6] appears, read: locus YJR075W, strain HOC1, hits give low values.
[7] abbreviates: locus YMR263W, strain SAP30, hits give low values.
The mark [8] stands for this setting: locus YMR307W, strain GAS1, hits give low values.
Setting [9] is: locus YNL153C, strain GIM3, hits give low values.
Where [10] appears, read: locus YNL175C, strain NOP13, hits give low values.
Setting [11] is: locus YNL197C, strain WHI3, hits give low values.
Setting [12] is: locus YNL224C, strain SQS1, hits give low values.
[13] abbreviates: locus YOR083W, strain WHI5 (second series), hits give low values.
Where [14] appears, read: locus YAL013W, strain DEP1, hits give low values.
Where [15] appears, read: locus YNL322C, strain KRE1, hits give low values.
Setting [16] is: locus YPL241C, strain CIN2, hits give low values.
Where [17] appears, read: locus YBR229C, strain ROT2, hits give low values.
Where [18] appears, read: locus YDL101C, strain DUN1, hits give low values.
[19] abbreviates: locus YDL134C, strain PPH21, hits give low values.
Where [20] appears, read: locus YEL061C, strain CIN8, hits give low values.
The mark [21] stands for this setting: locus YGR078C, strain PAC10, hits give low values.
Setting [22] is: locus YHR030C, strain SLT2, hits give low values.
[23] abbreviates: locus YHR087W, strain rtc3, hits give low values.
The mark [24] stands for this setting: locus YJR043C, strain POL32, hits give low values.
[25] abbreviates: locus YLR039C, strain RIC1, hits give low values.
The mark [26] stands for this setting: locus YLR058C, strain SHM2 (second series), hits give low values.
Setting [27] is: locus YLR085C, strain ARP6, hits give low values.
Where [28] appears, read: locus YLR262C, strain YPT6, hits give low values.
[29] abbreviates: locus YML094W, strain GIM5, hits give low values.
Where [30] appears, read: locus YMR219W, strain ESC1, hits give low values.
Where [31] appears, read: locus YNL298W, strain CLA4 (second series), hits give low values.
The mark [32] stands for this setting: locus YNR030W, strain Alg12, hits give low values.
[33] abbreviates: locus YOL006C, strain TOP1, hits give low values.
[34] abbreviates: locus YPL055C, strain LGE1, hits give low values.
[35] abbreviates: locus YPR135W, strain CTF4, hits give low values.

Out of some 5,500 compounds screened, about 2,000 (36%) were called active. Another 18% or so got no clear call; they are omitted. This is one part of the list. A number with no mark means an inactive call. No stated cut-off is given here; in the data, active means normalized growth mostly below about 0.91 (no sharp cut-off); inconclusive means no clear call, values can overlap the other calls; inactive means mostly above about 0.92.

Regarding `O=c1oc(Cl)c(Cl)c2ccccc12`, the normalized growth is, setting by setting: under setting [1], 1.03; under setting [2], 1; under setting [3], 0.991; under setting [4], 1; under setting [5], 1.02; (locus YGR229C, strain SMI1, hits give low values) 0.968. Also, the normalized growth reads like this: under setting [6], 0.998; under setting [7], 1; under setting [8], 1; under setting [9], 0.798 (active); under setting [10], 1.01; under setting [11], 1.02. Besides, the normalized growth is, setting by setting: under setting [12], 0.923; under setting [13], 0.915.

Turning to `NC(=S)c1ccc[n+]([C@@H]2O[C@@H](COP(=O)([O-])OP(=O)(O)OC[C@H]3O[C@@H](n4cnc5c(N)ncnc54)C(OP(=O)(O)O)[C@H]3O)C(O)C2O)c1` (stereo partly drawn), the normalized growth was 1.02 under setting [14]; 1.03 under setting [1]; 1.01 under setting [2]; 1 under setting [4]; 0.999 under setting [5]; 0.995 under setting [7]. The normalized growth is 1 under setting [8]; 1 under setting [10]; 1.03 under setting [11]; 1 under setting [12]; 1.02 under setting [15]; 0.998 under setting [13]. Under setting [16], the normalized growth was 1.01.

As to `Cc1ccc(S(=O)(=O)Oc2ccc(CC#N)cc2)cc1`, the normalized growth is 0.998 under setting [14]; 0.963 under setting [17]; 1.02 under setting [18]; 0.978 under setting [19]; 0.995 under setting [3]; 0.976 under setting [20]. Also, the normalized growth under setting [21] is 1.01; the normalized growth under setting [22] was 0.974; the normalized growth under setting [23] is 0.953; the normalized growth under setting [24] is 1.01; the normalized growth under setting [6] is 0.993; the normalized growth (locus YKL190W, strain CNB1, hits give low values) was 0.945. The normalized growth under setting [25] is 0.865; the normalized growth under setting [26] was 0.977; the normalized growth under setting [27] is 0.929; the normalized growth under setting [28] was 0.845; the normalized growth under setting [29] was 0.956; the normalized growth under setting [30] was 0.989. In addition, the normalized growth is 0.995 under setting [7]; 0.995 (locus YNL128W, strain TEP1, hits give low values); 1.01 under setting [9]; 0.977 under setting [31]; 0.978 under setting [15]; 0.969 under setting [32]. Moreover, the normalized growth is 0.971 under setting [33], 0.958 under setting [34], 0.979 under setting [16] and 0.863 under setting [35].

On to `Cc1ccc(S(=O)(=O)Oc2cc(=O)n(C)c3ccccc23)cc1`, for which the normalized growth runs as follows: under setting [14], 0.95; under setting [17], 0.967; under setting [18], 0.967; under setting [19], 0.945; under setting [3], 0.918; under setting [20], 0.972. The normalized growth is, setting by setting: under setting [21], 0.955; under setting [22], 0.791; under setting [23], 0.961; (locus YJL187C, strain SWE1, hits give low values) 0.861 (active); under setting [24], 0.961; under setting [6], 0.96. Besides, the normalized growth runs as follows: under setting [25], 0.971; under setting [26], 0.952; under setting [27], 0.838; under setting [28], 0.918; under setting [29], 0.952; under setting [30], 0.963. Moreover, the normalized growth runs as follows: under setting [7], 0.903; under setting [8], 0.622 (active); under setting [9], 0.954; under setting [31], 0.916; under setting [15], 0.977; under setting [32], 0.909. The normalized growth is, setting by setting: under setting [33], 0.808; under setting [34], 0.898; under setting [16], 0.873; under setting [35], 0.666.
